Screening results (PubChem BioAssay)
Only some compounds are listed: those with a hit (about 19% of all), similar ones and a draw of the others.
SARS PLP yeast – inhibitors of SARS-CoV papain-like protease in yeast. Potency, µM (top dose mostly 32.9 µM), inactives show top-dose activity, positive = growth rescue, most hits filed as activators. 330,000 compounds, 0.19% hits. S. cerevisiae expressing SARS-CoV PLpro, growth rescue; calls by dose curve; also: potency is read from the fitted curve at half-maximal effect; 0% is about no effect; nearly all actives have a fitted effect of over 55% in size
CHX counter – counter-screen hit for Shiga toxin inhibitors, cycloheximide. cell reporter, cycloheximide protein synthesis inhibition counterscreen. max response, %. 300,000 compounds, 12% hits. AID 2314; in the data active = max response mostly above about 13%, no sharp cut-off; inactive = mostly below about 14%; also: read at 38.3 µM for the half of the compounds with a filed dose; 0% is about no effect
Pf growth 96h – P. falciparum growth inhibition at 96 hours | P. falciparum luciferase reporter growth, 96 h | Potency, µM (top dose mostly 28.7 µM), inactives show at the highest dose activity change, negative = inhibition, most hits filed as inhibitors | 320,000 compounds, 6.9% hits | AID 504834; also: potency is read from the fitted curve at half-maximal effect; % is scaled to controls: 0 for no effect and ±100 for the full control effect
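Plates of compound plus infected erythrocytes (2% hematocrit, 0.05% parasitemia final) incubate 96 hours, 37 C, 5% CO2. Detection reagent added; reduced luminescence from the parasites' luciferase reporter flags inhibition.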
AMA1-RON2 inh – disrupts binding of P. falciparum AMA1 to RON2. AlphaScreen AMA1-biotinylated RON2 peptide binding. Potency, µM (titrated, usually from 58.2 µM), for inactives: top-dose activity change, negative = inhibition, usual class: inhibitors. 360,000 compounds, 0.2% hits;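 also: potency is read from the fitted curve at half-maximal effect; 0% = vehicle wells and -100% = peptide control; nearly all actives have a fitted effect of over 45% in size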
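AMA1 (3D7) with his tag at 25 nM final met compounds first, then biotinylated RON2 peptide at 25 nM; detection used donor plus acceptor beads, 10 µg/mL apiece, read by AlphaScreen after 30 min at room temperature.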
Pf growth 48h – inhibits P. falciparum growth in the first generation, 48 h; P. falciparum luciferase growth in erythrocytes, 48 h; 310,000 compounds, 5.9% hits; Potency, µM (top dose mostly 28.7 µM), without a hit: top-dose activity change, negative = inhibition, usual class: inhibitors; also: potency is read from the fitted curve at half-maximal effect; % is scaled to controls: 0 for no effect and ±100 for the full control effect
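Read-out is firefly luciferase luminescence from an integrated reporter in P. falciparum, so falling signal marks reduced parasite growth. Infected erythrocytes were at 2% hematocrit and 0.1% parasitemia (final) in Albumax-supplemented RPMI 1640.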
Shiga toxin inh – blocks Shiga toxin action in Vero cells; 290,000 compounds, 9.2% hits; AID 2315; inhibition, % at 38.7 µM; Vero cells, Shiga toxin protein synthesis inhibition reporter; in the data active = inhibition mostly above about 28%, no sharp cut-off; inactive = mostly below about 43%; also: 0% is about no effect
Active calls of the source: *; ? = inconclusive; nt = no result given; + = active, no number; [ ] = dose if it differs, or a comment. Unless noted, calls follow the shape of the dose curve; as a rule, active = well fitted curve in the direction sought with a large enough effect; inconclusive = small, poorly fitted or top-dose-only effect, or another doubt; inactive = no such curve, though single readings can be large; an effect the other way counts as inactive or inconclusive.

SMILES	SARS PLP yeast	CHX counter	Pf growth 96h	AMA1-RON2 inh	Pf growth 48h	Shiga toxin inh
Cc1noc(C)c1NC(=O)Nc1cccc2c1O[C@H](CN(C)S(=O)(=O)c1cn(C)cn1)[C@@H](C)CN([C@H](C)CO)C2=O	-3%	nt	nt	21%	nt	nt
CN(C1CCCCC1)S(=O)(=O)c1ccc(C(=O)O)cc1	5%	-1	12µM*	0%	nt	22
COc1cccc(CNc2ncnc3cc(OC)c(OC)cc23)c1	-3%	-2	?	0%	?	2
O=C(Nc1ccccc1-c1ccccc1)c1cnccn1	4%	14*	?	19%	nt	54
COc1ccc(N2C(=O)N3[C@H](c4ccc(Br)cc4)[C@@H]4C(=O)N(C(C)(C)C)C(=O)[C@@H]4[C@]3(Cc3ccccc3)C2=O)cc1	2%	-1	?	8%	-82%	4
O=[N+]([O-])c1ccccc1Oc1cnc2ccccc2n1	0%	2	-4%	-16%	3%	-3
COc1ccc(-n2nc(C(=O)NCC(=O)Nc3cc(OC)c(OC)c(OC)c3)c3ccccc3c2=O)cc1	1%	-10	6%	9%	9.3µM*	1
CCOc1ccc(CCNC(=O)COC(=O)c2cc(OC)c(OC)c(OC)c2)cc1OCC	-1%	-3	-27%	nt	?	-10
CN1C(=O)C(=Cc2ccc(OCCN(C)c3ccccn3)cc2)C(=O)N(C)C1=O	0%	21*	26%	-18%	236%	37
Cc1ccc(OCC(O)Cn2c(=N)n(Cc3ccccc3)c3ccccc32)cc1 (stereo not drawn)	-3%	-4	3.7µM*	-13%	nt	-6
COc1cc(/C=C(\C#N)C(=O)NCC2CCCO2)ccc1OC(C)C (stereo not drawn)	-10%	73*	?	?	-11%	92
N/C(=N\N=C/c1ccc(Br)cc1)N/N=C\c1ccc(Br)cc1	0%	8	32%	-7%	?	-26
Cc1oc(-c2ccccc2Cl)nc1CN(C)C(C)c1ccon1 (stereo not drawn)	-1%	7	?	-4%	2%	36
CC(C)(C)C(=O)/C=C1\NC(=O)CS1	-1%	-1	7%	-14%	-3%	15
O=C(Nc1ccc(F)c(Cl)c1)[C@@H]1O[C@H](CO)[C@H](O)[C@H](O)[C@H]1O	nt	nt	nt	0%	nt	nt
COc1ccc(CC(=O)Nc2cccc(-c3cn4ccccc4n3)c2)cc1	-36%	46*	45%	-7%	39%	+
O=C(CNCCC1=CCCCC1)Nc1ccc(N2CCCCCC2)cc1	-8%	16*	-20%	35µM*	?	21
Oc1ccc2ccccc2c1C=NCc1ccccc1	-3%	7	13µM*	42%	?	-3
COc1ccc(C(=O)NC2CC2)cc1OC1CCN(Cc2ccc(NC(C)=O)cc2)CC1	-5%	-2	79%	13%	-2%	-3
CC(/C=N/NC(=O)CSc1nc(C)cc(C)n1)=C\c1ccccc1	-29%	-5	?	7%	7%	-11
CCN1C(=NCCc2cccs2)N[C@@H](c2cccs2)C(C(=O)OC)=C1C	-5%	-6	?	4%	7.4µM*	-4
O=C(Nc1ccc(CN2CCOCC2)cc1)c1ccc(-c2cccc([N+](=O)[O-])c2)o1	2%	15	2.6µM*	-5%	?	3
COc1ccc(N2CCN(C(=O)CSc3nnc4c(C)cc5c(C)cc(C)cc5n34)CC2)cc1	2%	-1	-4%	-22%	2.9µM*	-8
Cc1nn(C(C)C(=O)Nc2ccc3c(c2)OCO3)c(C)c1[N+](=O)[O-] (stereo not drawn)	0%	4	36%	20%	?	74
Cc1ccc(C)c(C(=O)Nc2ccncc2)c1	9%	0	2.1µM*	5%	?	nt
SMILES	SARS PLP yeast	CHX counter	Pf growth 96h	AMA1-RON2 inh	Pf growth 48h	Shiga toxin inh
CCCC(C)NC(=O)c1cccc(Oc2ccccc2)c1 (stereo not drawn)	3%	23*	3%	9%	5%	60*
O=C(NS(=O)(=O)Nc1ccccc1)C1=C(N2CCCC2)COC1=O	3%	nt	nt	-10%	nt	nt
COc1ccc(OC)c(S(=O)(=O)N2CCC(C(=O)N3CCc4ccccc4C3)CC2)c1	-1%	-5	8%	3%	-23%	-3
O=C(COCc1cc(-c2ccc3c(c2)OCO3)on1)Nc1cccnc1	1%	12	-11%	-3%	10%	3
Cc1cc(C(=O)c2ccc(Cl)cc2)c(NC(=O)CCl)s1	3%	-3	-18%	13%[2.32 µM]	5%	-6
COc1ccc(S(=O)(=O)NCC2CCCO2)cc1NC(=O)c1ccccc1F (stereo not drawn)	4%	-2	-4%	0%	22%	-7
Cc1oc(-c2ccc(Cl)cc2)nc1CS(=O)CC(=O)NC1CCCCCC1 (stereo not drawn)	-4%	-2	9.3µM*	-1%	14%	23
O=C(N/N=C/c1c(Cl)cccc1Cl)c1cccc(F)c1	?	17	9%	17%	33%	14
C/C=C(\C)c1nnc(NC(=O)C(C)C)s1	8%	19*	10%	9%	35%	13
Cc1noc(C)c1-c1ccc(C(=O)NCc2cccnc2)c2occc12	nt	nt	nt	-5%	nt	nt
CC(C)c1ccc(OCc2ccc(C(=O)N(C)C)o2)cc1	-6%	65*	37%	16%	1%[0.00184 µM]	151*
CCOc1ccccc1CNC(=O)C1CCCN(c2nnc(C)c3c(C)n(-c4ccccc4)nc23)C1 (stereo not drawn)	19%	6	38%	15%	13µM*	7
CN(C)CCn1c2ccccc2c2nc3ccc([N+](=O)[O-])cc3cc21	0%	16*	?	-19%	1.9µM*	39*
CCOc1ccc(NC(=O)CN(c2cc(C)cc(C)c2)S(=O)(=O)c2c(C)noc2C)cc1	-5%	3	?	1%	7%	-7
Cc1ccccc1NC(=O)c1ccc(NC(=O)C2CCCO2)cc1 (stereo not drawn)	6%	-3	-13%	11%	27%	41
COc1ccc(Nc2c3ccccc3nc3ccccc23)cc1	-9%	22*	43%	-13%	4.1µM*	44*
COc1ccccc1/C=C/C=N/N1CCN(Cc2ccc(Cl)cc2)CC1	-9%	-6	?	?	?	21
Cc1cc(Nc2ccc(C(=O)O)cc2)nc(N)n1	?	-3	22%	5%	1%	nt
Cc1c(C(=O)N(CCO)Cc2ccccc2)oc2c(F)cccc12	-1%	35*	?	-4%	2%	32*
COc1ccc(/C=N\NC(=O)C2CCCC2)cc1Br	-3%	-3	-20%	-7%	5%	-21
N#CCCN1CCN(C(=S)c2ccc(-c3ccc(Cl)c(Cl)c3)o2)CC1	-9%	16	2%	-8%	13%	35
COc1ccc(C(=O)OCC(=O)NC2CCCCCC2)c(OC)c1	0%	nt	-1%	-3%	46%	nt
COc1cccc(OCCCCN2CC(C)OC(C)C2)c1 (stereo not drawn)	-7%	-4	23%	0%	nt	16
COc1cccc(CNC(=O)c2cc3c(c(-c4cccc(-c5cccc(C#N)c5)c4)n2)[C@H](CCO)N(S(=O)C(C)(C)C)C3)c1 (stereo partly drawn)	nt	nt	nt	-1%	nt	nt
